Data on 7 compounds can be found in PubChem BioAssay (NCATS).

SMILES strings stand for the structures. Values without a mark were called inactive. Results filed as inconclusive are left out. The source made the active and inactive calls. The call rests on the fitted dose curve; in most records, active means well fitted curve in the direction sought with a large enough effect; inconclusive means small, poorly fitted or top-dose-only effect, or another doubt; inactive means no such curve, though single readings can be large; an effect the other way counts as inactive or inconclusive.

The subject of experiment [1] is Zika virus NS2B-NS3 protease (linked construct). Kind of experiment: Primary screen NINDS Rhodamine qHTS for Zika virus inhibitors (AID 1347160). Further: on the % scale 0 is the no-effect control and ±100 the full control effect; nearly all actives have a fitted effect of over 55% in size. The procedure, abridged: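 Kinetic fluorescence (Ex 480 nm, Em 540 nm) over 15 min with 1.5 microM Rhodamine110 peptide and 25 nM linked protease.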
For orientation: In qHTS, concentration-response curves come from the screen itself.

Experiment [2] has as its target Calcium and integrin-binding protein 1 (Homo sapiens) (UniProt Q99828). Kind of experiment: Primary qHTS for Identification of Calcium Integrin Binding Protein 1 (CIB1) Competitor (AID 1508620).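 Further: GST tagged CIB1 binding a fluorescein labelled alphaIIb integrin peptide tracer; top concentration of the series differs between compounds; on the % scale 0 is the no-effect control and ±100 the full control effect.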 In outline:
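CIB1-GST (1 uM final) and compound incubated 15 min at room temperature before adding FITC-alphaIIb peptide tracer (100 nM final). Competition for binding read by fluorescence polarization (ex 480, em 540) after another 15 min at room temperature.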

Experiment [3] can be described thus: Primary qHTS for inhibitors of nuclear receptor binding SET domain protein 2 (NSD2) in an isogenic RCH-ACV NSD2 p.E1099K mutant (9B) (AID 1645876). Further: nearly all actives have a fitted effect of over 70% in size. Further: potency means the concentration at half of the fitted maximal effect.
Experiment [4] deals with Glutathione peroxidase 1 (Homo sapiens) (UniProt P07203). As to the kind of experiment: Primary qHTS Assay for Inhibitors of Recombinant Selenoprotein Glutathione Peroxidase 1 (GPX1) (AID 1845191). Further: nearly all actives have a fitted effect of over 65% in size. On activity, negative = inhibition: on the % scale 0 is the no-effect control and ±100 the full control effect. In outline: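 10 nM GPX1 + cpd, 30 min RT; start w/ 1 mM GSH, 0.5 mM cumene hydroperoxide, 0.5 mM NADPH, 100 nM GR, 0.01% BSA; buffer 50 mM Tris-HCl pH 7.5, 2 mM EDTA, 150 mM NaCl; Fl 340/450, 0 & 15 min.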

The target of experiment [5] is Luciferin 4-monooxygenase (Photinus pyralis) (UniProt P08659). As to the kind of experiment: Primary firefly luciferase (FLuc) qHTS assay for identification of artifact compounds. (AID 1845220). Further: nearly all actives have a fitted effect of over 60% in size.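 On activity change, negative = inhibition: plate controls were DMSO vehicle for no effect and no enzyme for full effect.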 Conditions: outcome: dose series up to 54.1 µM unless noted. In outline: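 Compounds sat 15 min at room temperature with 10 uM luciferin and 10 uM ATP (pH 7.6 Tris acetate). Firefly luciferase (10 nM final) was then added, and luminescence was read 5 min later. Data normalized to no-enzyme and DMSO controls were Hill-fitted.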

Experiment [6] concerns Nanoluciferase (engineered Oplophorus gracilirostris luciferase). Kind of experiment: Primary Nanoluciferase (NLuc) qHTS assay for identification of artifact compounds. (AID 1845222).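 Further: 0% = DMSO and -100% = no enzyme.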 In outline: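 Luminescence from secreted NLuc (filtered, 1:55-diluted S16 cell medium) read 5 min after Nano-Glo substrate; compounds preincubated 15 min, RT. Hill fits of inhibition normalized to DMSO and no-enzyme.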

The next experiment has as its system CRL-7250. Kind of experiment: Cytotoxic Profiling of Annotated Libraries Using Quantitative High-Throughput Screening (AID 1296008). Further: nearly all actives have a fitted effect of over 60% in size. Further: potency means the concentration at half of the fitted maximal effect. On max response: on the % scale 0 is the no-effect control and ±100 the full control effect. To be noted: Five cell lines viability, CellTiter-Glo ATP luminescence, 48-72 h; max response: hits give low values. In outline:
(§1)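 Cytotoxicity was measured as CellTiter-Glo ATP luminescence, read after 10 min at room temperature. Compound treatment of the cells lasted 48 or 72 hr at 37 degrees Celsius in a qHTS format.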

A further experiment relates to HEK293. The experiment is described as above. To be noted: Five cell lines viability, CellTiter-Glo ATP luminescence, 48-72 h; max response: hits give low values. The procedure, abridged:
as §1
A general note: Cellular ATP, detected with luciferase, serves as a proxy for viable cell number.

The next experiment deals with HaCat. Described as above. Conditions: Five cell lines viability, CellTiter-Glo ATP luminescence, 48-72 h; max response: hits give low values. The procedure, abridged: as §1
A further experiment relates to NIH3T3. The experiment is described as above. To be noted: Five cell lines viability, CellTiter-Glo ATP luminescence, 48-72 h; max response: hits give low values. The procedure, abridged:
as §1

A further experiment concerns C33A. Kind of experiment: Primary qHTS to identify gynecologic anti-cancer compounds using libraries of approved drugs and bioactive compounds (AID 1345084). Further: nearly all actives have a fitted effect of over 55% in size. Further: potency means the concentration at half of the fitted maximal effect. To be noted: Gynecologic cancer cell panel viability, ATPlite luminescence, 48 h; series mostly up to 57.5 µM. In outline:
(§2)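 Luminescence from the ATPlite ATP-monitoring reagent indicates viable cell number; lower signal means cytotoxicity. Cells received compound 16 h after seeding and were exposed for 48 h across five concentrations.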

For another experiment, the system named is CASKI. Described as above. To be noted: Gynecologic cancer cell panel viability, ATPlite luminescence, 48 h; series mostly up to 57.5 µM. The procedure, abridged: as §2
The test system of another experiment is Es-2. Described as above. Conditions: Gynecologic cancer cell panel viability, ATPlite luminescence, 48 h; series mostly up to 57.5 µM. The procedure, abridged:
as §2

A further experiment concerns Hek293T. Described as above. Conditions: Gynecologic cancer cell panel viability, ATPlite luminescence, 48 h, control line for the selectivity index; series mostly up to 57.5 µM. The procedure, abridged: as §2
The next experiment relates to JEG-3. The experiment is described as above. Conditions: Gynecologic cancer cell panel viability, ATPlite luminescence, 48 h; series mostly up to 57.5 µM. In outline: as §2
In a further experiment the test system is OV90. The description is as above. Conditions: Gynecologic cancer cell panel viability, ATPlite luminescence, 48 h; series mostly up to 57.5 µM. In outline: as §2
The test system of the next experiment is PA-1. The description is as above. To be noted: Gynecologic cancer cell panel viability, ATPlite luminescence, 48 h; series mostly up to 57.5 µM. In outline: as §2
For another experiment, the system named is Tov-21-G. The experiment is described as above. Conditions: Gynecologic cancer cell panel viability, ATPlite luminescence, 48 h; series mostly up to 57.5 µM. The procedure, abridged: as §2
The subject of the next experiment is Tov112D. The experiment is described as above. To be noted: Gynecologic cancer cell panel viability, ATPlite luminescence, 48 h; series mostly up to 57.5 µM. In outline:
as §2

Experiment [7] deals with Phospholipid hydroperoxide glutathione peroxidase GPX4 (Homo sapiens) (UniProt P36969). Kind of experiment: Primary qHTS Assay for Inhibitors of Recombinant Selenoprotein Glutathione Peroxidase 4 (GPX4) (AID 1845192). Further: nearly all actives have a fitted effect of over 65% in size. On activity change, negative = inhibition: on the % scale 0 is the no-effect control and ±100 the full control effect. In outline:
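NADPH consumption, followed by fluorescence at 340/450 nm between 0 and 15 min, reports GPX4 activity via coupled glutathione reductase (100 nM). Enzyme 200 nM was pre-exposed to compound 30 min; 0.5 mM cumene hydroperoxide and 1 mM GSH served as substrates.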

Chain of Phospholipid hydroperoxide glutathione peroxidase GPX4 (Homo sapiens) (P36969 whole entry, looked up): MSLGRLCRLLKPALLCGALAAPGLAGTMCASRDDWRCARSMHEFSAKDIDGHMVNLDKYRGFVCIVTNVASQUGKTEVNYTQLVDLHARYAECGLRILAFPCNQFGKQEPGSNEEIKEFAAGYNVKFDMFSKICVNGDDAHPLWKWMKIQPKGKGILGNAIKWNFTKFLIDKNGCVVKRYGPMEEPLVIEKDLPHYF
Chain of Glutathione peroxidase 1 (Homo sapiens) (P07203 whole entry, looked up): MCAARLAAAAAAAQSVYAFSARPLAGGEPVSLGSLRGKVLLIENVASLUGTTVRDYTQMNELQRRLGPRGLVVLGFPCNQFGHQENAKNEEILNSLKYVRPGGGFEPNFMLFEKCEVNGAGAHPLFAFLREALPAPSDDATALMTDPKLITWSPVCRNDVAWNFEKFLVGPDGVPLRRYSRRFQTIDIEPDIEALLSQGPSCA
Chain of Calcium and integrin-binding protein 1 (Homo sapiens) (Q99828 whole entry, looked up): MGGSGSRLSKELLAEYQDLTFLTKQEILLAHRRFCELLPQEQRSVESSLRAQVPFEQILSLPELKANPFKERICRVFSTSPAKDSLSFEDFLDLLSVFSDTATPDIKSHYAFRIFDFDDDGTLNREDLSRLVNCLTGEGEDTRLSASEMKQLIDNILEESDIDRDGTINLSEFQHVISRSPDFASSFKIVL

Take `C=CC(C)(C)c1[nH]c2c(CC=C(C)C)cc(CC=C(C)C)cc2c1C[C@@H]1NC(=O)[C@H](C)NC1=O`: the Potency result (in [1]; in experiment [2]; in [3]; in experiment [4]; in [6]; in the experiment with C33A) was “inactive” in each case. Besides, the Potency result in the experiment on CASKI, in the experiment with Es-2, in the experiment with Hek293T, in the experiment with JEG-3, in the experiment with OV90 and in the experiment on PA-1 was “inactive” in each case. Also, the Potency result in the experiment on Tov-21-G and in the experiment on Tov112D was “inactive” throughout. In addition, in experiment [5], the result was inactive. The max response with CRL-7250 was 3.03%; with HEK293, -8.14%; in the experiment with HaCat, -1.56%; in the experiment with NIH3T3, 2.77%.

With `CC1=CC2OC3[C@H](O)C[C@@](C)([C@]34CO4)[C@@]2(CO)[C@H](O)C1=O` (stereo partly drawn), the Potency result (in [1]; in experiment [2]; in experiment [4]; in experiment [7]; in experiment [6]; in the experiment on JEG-3) was “inactive” in each case. Moreover, the Potency in experiment [3] is 1.63 µM (active); in the experiment with CRL-7250, 3.26 µM (active); in the experiment on HEK293 it was 1.64 µM (active); with HaCat, 14.6 µM (active); with NIH3T3 it was 1.3 µM (active); in the experiment with Es-2 it was 10 µM (active). Also, in the experiment with Tov-21-G, the Potency was 14.1 µM (active). Also, the compound was called inactive in [5].

Regarding `CN[C@@H]1C[C@H]2O[C@@](C)([C@@H]1OC)n1c3ccccc3c3c4c(c5c6ccccc6n2c5c31)C(=O)NC4`, the Potency entry in experiment [2], in [4] and in [6] was “inactive” throughout. Besides, the Potency in [3] was 0.0372 µM (active); in the experiment with CRL-7250, 0.0037 µM (active); in the experiment on HEK293, 0.231 µM (active); in the experiment with HaCat it was 0.184 µM (active); in the experiment with C33A, 1.26 µM (active); in the experiment with CASKI it was 0.251 µM (active). The Potency was 0.631 µM (active) with Es-2; 4.47 µM (active) in the experiment on Hek293T; 0.316 µM (active) in the experiment on OV90; 0.251 µM (active) in the experiment with PA-1; 0.891 µM (active) in the experiment on Tov112D. In addition, the compound was called inactive in experiment [5].

On to `CC(=O)N1N=C(c2ccc(N)cc2)c2cc3c(cc2C[C@H]1C)OCO3`, for which the Potency result (in experiment [1]; in experiment [2]; in [4]; in [6]; with C33A; in the experiment with CASKI) was “inactive” throughout. Besides, the Potency entry in the experiment with Es-2, in the experiment on Hek293T, with JEG-3, in the experiment on OV90, in the experiment on PA-1 and in the experiment with Tov-21-G was “inactive” in each case. Also, the Potency entry with Tov112D is “inactive”. The compound was called inactive in experiment [5]. Besides, the max response with CRL-7250 was -0.992%; in the experiment on HEK293 it was -4.81%; in the experiment with HaCat, -4.11%; in the experiment on NIH3T3, -2.08%.

For the compound `O=C(CC1NCCC[C@H]1O)Cn1cnc2cc(Br)c(Cl)cc2c1=O` (stereo partly drawn), in [7], the Potency result is “inactive”. Moreover, the max response in the experiment with CRL-7250 was -5.15%; in the experiment with HEK293 it was -10.4%; in the experiment with HaCat it was -11.7%; in the experiment on NIH3T3 it was -4.52%.

As to `COC1CC(O[C@H]2CC[C@]3(C=O)C4CC[C@]5(C)[C@@H](C6=CC(=O)OC6)CC[C@]5(O)[C@@H]4CC[C@@H]3C2)OC(C)C1O[C@@H]1O[C@H](CO)[C@@H](O[C@@H]2O[C@H](CO)[C@@H](O)[C@H](O)[C@H]2O)[C@H](O)[C@H]1O` (stereo partly drawn), the Potency entry in experiment [1], in experiment [2] and in [7] was “inactive” in each case. The Potency in [3] is 0.0774 µM (active); in the experiment with CRL-7250, 0.123 µM (active); in the experiment with HEK293, 0.219 µM (active); in the experiment on HaCat, 0.873 µM (active); in the experiment with C33A it was 0.178 µM (active); with Es-2, 0.398 µM (active). For the same compound, the Potency in the experiment on Hek293T was 0.447 µM (active); in the experiment on OV90, 1.58 µM (active); with PA-1 it was 0.447 µM (active); in the experiment with Tov-21-G it was 0.224 µM (active); with Tov112D it was 0.112 µM (active). Moreover, in [5], the activity change, negative = inhibition is 0.154% [at 11.6 µM]. Besides, in [6], the activity, negative = inhibition was 1.46% [at 11.6 µM]. The max response in the experiment with NIH3T3 was 3.23%.

For `CO[C@@H]1C[C@H](O[C@H]2CC[C@@]3(C)C(CCC4C3CC[C@]3(C)[C@@H](C5=CC(=O)OC5)[C@@H](OC(C)=O)CC43O)C2)O[C@H](C)[C@@H]1O[C@H]1O[C@H](CO[C@@H]2O[C@H](CO)[C@@H](O)[C@H](O)[C@H]2O)[C@@H](O)[C@H](O)[C@H]1O` (stereo partly drawn), the Potency result in experiment [1] and in experiment [2] was “inactive” in each case. Besides, the Potency is 0.346 µM (active) in experiment [3]; 0.491 µM (active) with CRL-7250; 0.873 µM (active) in the experiment with HEK293; 1.55 µM (active) in the experiment on HaCat; 0.631 µM (active) in the experiment on C33A; 1.26 µM (active) in the experiment with Es-2. Moreover, the Potency was 2 µM (active) with Hek293T, 2 µM (active) with PA-1, 0.794 µM (active) in the experiment with Tov-21-G and 0.316 µM (active) with Tov112D. In addition, the activity change, negative = inhibition in experiment [5] is -3.37% [at 11.6 µM]. In addition, the activity, negative = inhibition in experiment [6] is 1.29% [at 11.6 µM]. In addition, in the experiment with NIH3T3, the max response is -8.42%.
